From PubChem BioAssay (EPA / NIEHS)
Results filed as inconclusive are left out. Active and inactive are the calls of the source. The calls were made as follows, unless noted: active = hit-call score of the fitted dose curve at least 0.9, where 1 is the maximum; inconclusive = response in the unintended direction; inactive = score below 0.9.

Key:
[1] = CEETOX_H295R_MTT_cell_viability: Viability Assessment in the CeeTox HT-H295R MTT Assay (AID 2283718; active = hit-call score of the fitted dose curve at least 0.9, where 1 is the maximum; inactive = score below 0.9)
Procedure, shortened: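 Human H295R adrenal cells, prestimulated 48 h with 10 uM forskolin, were exposed 48 h to chemicals in 0.1% DMSO. Viability was measured in the same wells by MTT (0.5 mg/ml, 4 h, 37 C), absorbance 570/650 nm, as percent of controls.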

[2] = CEETOX_H295R_11DCORT_noMTC: CeeTox H295R High-throughput Steroidogenesis Assay for 11-Deoxycortisol (11DCORT), maximum tolerated concentration (MTC) filtered results only (AID 2283911; active = hit-call score of the fitted dose curve at least 0.9, where 1 is the maximum; inactive = score below 0.9); conditions: actives raise or lower the signal
Procedure, shortened: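 Steroidogenesis was stimulated in H295R cells with 10 uM forskolin for 48 h before a 48 h chemical exposure. Secreted 11-deoxycortisol was measured by tandem mass spectrometry and fitted bidirectionally against DMSO controls.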

[3] = CEETOX_H295R_OHPREG_noMTC: CeeTox H295R High-throughput Steroidogenesis Assay for OH-Pregnenolone (OHPREG), maximum tolerated concentration (MTC) filtered results only (AID 2283912; active = hit-call score of the fitted dose curve at least 0.9, where 1 is the maximum; inactive = score below 0.9); conditions: actives raise or lower the signal
Procedure, shortened: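 H295R; 10 uM forskolin 48 h pre-stim; test cpd in DMSO (0.1% final) 48 h; media MTBE-extracted, HPLC-MS/MS for OH-pregnenolone; bidirectional fit vs DMSO; no MTC (MTT) filtering.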

[4] = CEETOX_H295R_OHPROG_noMTC: CeeTox H295R High-throughput Steroidogenesis Assay for OH-Progesterone (OHPROG), maximum tolerated concentration (MTC) filtered results only (AID 2283914; active = hit-call score of the fitted dose curve at least 0.9, where 1 is the maximum; inactive = score below 0.9); conditions: actives raise or lower the signal
Procedure, shortened: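 Medium hormone measured by reverse-phase C18 HPLC with positive electrospray MS/MS after MTBE liquid-liquid extraction. Cells had 48 h forskolin (10 uM) prestimulation, then 48 h chemical dosing. Gain or loss of signal fitted relative to DMSO baseline.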

[5] = CEETOX_H295R_ANDR_noMTC: CeeTox H295R High-throughput Steroidogenesis Assay for Androstenedione (ANDR), maximum tolerated concentration (MTC) filtered results only (AID 2283915; active = hit-call score of the fitted dose curve at least 0.9, where 1 is the maximum; inactive = score below 0.9); conditions: actives raise or lower the signal
Procedure, shortened: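 Androstenedione secreted into medium was measured by LC-MS/MS after MTBE extraction. Human adrenal H295R cells received 10 uM forskolin for 48 h before 48 h chemical exposure (0.1% DMSO). Gain or loss fitted against DMSO, including concentrations above the MTT-derived MTC.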

[6] = CEETOX_H295R_CORTISOL_noMTC: CeeTox H295R High-throughput Steroidogenesis Assay for Cortisol, maximum tolerated concentration (MTC) filtered results only (AID 2283916; active = hit-call score of the fitted dose curve at least 0.9, where 1 is the maximum; inactive = score below 0.9); conditions: actives raise or lower the signal
Procedure, shortened: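 H295R human adrenal cells prestimulated 48 h with 10 uM forskolin, then exposed 48 h to chemical in 0.1% DMSO; cortisol in medium quantified by HPLC-MS/MS; bidirectional fit vs DMSO baseline, concentrations not MTT-filtered for MTC.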

[7] = CEETOX_H295R_CORTIC_noMTC: CeeTox H295R High-throughput Steroidogenesis Assay for Corticosterone (CORTIC), maximum tolerated concentration (MTC) filtered results only (AID 2283917; active = hit-call score of the fitted dose curve at least 0.9, where 1 is the maximum; inactive = score below 0.9); conditions: actives raise or lower the signal
Procedure, shortened: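 Corticosterone secreted into the medium was measured by reverse-phase C18 HPLC with tandem MS after MTBE extraction. Cells (H295R) had 48 h forskolin (10 uM) stimulation before 48 h chemical exposure; gain or loss of signal was fitted relative to DMSO.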

[8] = CEETOX_H295R_DOC_noMTC: CeeTox H295R High-throughput Steroidogenesis Assay for DOC, maximum tolerated concentration (MTC) filtered results only (AID 2283918; active = hit-call score of the fitted dose curve at least 0.9, where 1 is the maximum; inactive = score below 0.9); conditions: actives raise or lower the signal
Procedure, shortened: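 H295R cells prestimulated 48 h with 10 uM forskolin, then exposed 48 h to chemical in 0.1% DMSO. 11-Deoxycorticosterone in medium measured by MTBE extraction and HPLC-MS/MS; bidirectional fit vs DMSO, no MTC filter.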

[9] = CEETOX_H295R_ESTRADIOL_noMTC: CeeTox H295R High-throughput Steroidogenesis Assay for Estradiol, maximum tolerated concentration (MTC) filtered results only (AID 2283919; active = hit-call score of the fitted dose curve at least 0.9, where 1 is the maximum; inactive = score below 0.9); conditions: actives raise or lower the signal
Procedure, shortened: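 Readout: dansyl-derivatized estradiol quantified by LC-MS/MS in medium from H295R cells dosed 48 h (0.1% DMSO) following 48 h forskolin (10 uM) prestimulation. Gain or loss of signal fitted against DMSO; no MTC filtering applied.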

[10] = CEETOX_H295R_PROG_noMTC: CeeTox H295R High-throughput Steroidogenesis Assay for Progesterone (PROG), maximum tolerated concentration (MTC) filtered results only (AID 2283920; active = hit-call score of the fitted dose curve at least 0.9, where 1 is the maximum; inactive = score below 0.9); conditions: actives raise or lower the signal
Procedure, shortened: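 Readout: medium progesterone by MTBE extraction, reverse-phase C18 HPLC, ESI-positive MS/MS. Human H295R cells, 10 uM forskolin pretreatment 48 h, chemical 48 h in 0.1% DMSO. Gain or loss fitted against DMSO baseline.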

[11] = CEETOX_H295R_ESTRONE_noMTC: CeeTox H295R High-throughput Steroidogenesis Assay for Estrone, maximum tolerated concentration (MTC) filtered results only (AID 2283921; active = hit-call score of the fitted dose curve at least 0.9, where 1 is the maximum; inactive = score below 0.9); conditions: actives raise or lower the signal
Procedure, shortened: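 Estrone in spent medium, quantified by tandem MS following dansyl chloride derivatization, after 48 h chemical exposure (0.1% DMSO) of forskolin-prestimulated (10 uM, 48 h) H295R cells; concentrations not MTC-filtered, bidirectional fit against DMSO.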

[12] = CEETOX_H295R_TESTO_noMTC: CeeTox H295R High-throughput Steroidogenesis Assay for Testosterone (TESTO), maximum tolerated concentration (MTC) filtered results only (AID 2283924; active = hit-call score of the fitted dose curve at least 0.9, where 1 is the maximum; inactive = score below 0.9); conditions: actives raise or lower the signal
Procedure, shortened: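 Medium testosterone, measured by HPLC-MS/MS after liquid-liquid extraction, was fitted in both directions relative to DMSO without MTC filtering. Adrenal H295R cells received 48 h chemical exposure (0.1% DMSO final) after 48 h forskolin (10 uM) prestimulation; viability by MTT.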

[13] = molecular target: PGR (gene 5241) (UniProt P06401); assay: TOX21_PR_BLA_Followup_Agonist_ratio: Tox21 HEK293 Progesterone Receptor (PR) Agonism Beta-lactamase Follow-Up Assay, Ratio (AID 2283933)
Procedure, shortened: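 Ratio-based beta-lactamase reporter signal after 16 hr compound treatment of PR-UAS-bla HEK293T cells at 37C. Substrate loading lasted 2 hr at room temperature.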

[14] = molecular target: PGR (gene 5241) (UniProt P06401); assay: TOX21_PR_BLA_Followup_Antagonist_ratio: Tox21 HEK293 Progesterone Receptor (PR) Antagonism Beta-lactamase Follow-Up Assay, Ratio (AID 2283934);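 also: PR-UAS-bla HEK293T cells stimulated with 1 nM R5020 agonist for 16 hr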
Procedure, shortened: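 Measured in PR-UAS-bla HEK293T cells co-treated with compound and 1 nM promegestone for 16 hr; beta-lactamase ratio read after 2 h FRET substrate loading, with parallel CellTiter-Glo cytotoxicity.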

[15] = TOX21_PR_BLA_Followup_Agonist_viability: Viability Assessment in the Tox21 HEK293 Progesterone Receptor (PR) Agonism Beta-lactamase Follow-Up Assay (AID 2283935);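 also: signal loss means lower viability so actives are cytotoxic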
Procedure, shortened: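 Viability is read as CellTiter-Glo luminescence, where loss of signal indicates cytotoxicity. The cells are PR-UAS-bla HEK293T given compounds for 16 hr at 37C and 5% CO2, in the same wells used for the bla readout.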

[16] = TOX21_PR_BLA_Followup_Antagonist_viability: Viability Assessment in the Tox21 HEK293 Progesterone Receptor (PR) Antagonism Beta-lactamase Follow-Up Assay (AID 2283936);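 also: cells exposed to compound with R5020 agonist for 16 h; hits lower the luminescence signal meaning cytotoxicity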
Procedure, shortened: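 PR-UAS-bla HEK293T cells in medium with 2% charcoal-stripped FBS were treated with compounds plus R5020 for 16 hr at 37C. After the beta-lactamase read, CellTiter-Glo was added to the same wells and luminescence read after 30 min at room temperature.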

[17] = molecular target: PGR (gene 5241) (UniProt P06401); assay: TOX21_PR_LUC_Followup_Agonist: Tox21 HEK293 Progesterone Receptor (PR) Agonism Luciferase Follow-Up Assay (AID 2283937; active = hit-call score of the fitted dose curve at least 0.9, where 1 is the maximum; inactive = score below 0.9)
Procedure, shortened: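 In HEK293 cells stably expressing PR-A with a luciferase reporter, compounds were incubated 16 h at 37C, and induced luminescence was quantified with ONE-Glo, multiplexed with cell viability.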

[18] = molecular target: PGR (gene 5241) (UniProt P06401); assay: TOX21_PR_LUC_Followup_Antagonist: Tox21 HEK293 Progesterone Receptor (PR) Antagonism Luciferase Follow-Up Assay (AID 2283938);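 also: curve fitted upward as signal gain over DMSO baseline despite antagonist label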
Procedure, shortened: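 Cells are grown 5 days in charcoal-stripped-FBS assay medium, plated, left 5 h, then dosed with compound and incubated 16 h. ONE-Glo reagent is added and luminescence read after 30 min.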

[19] = ACEA_ER_AUC_viability: ACEA Biosciences xCELLigence Real-Time Cell Analysis on Estrogen Receptor Agonism for Viability (AID 2283782);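 also: hit means loss of impedance signal meaning reduced cell growth or viability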
Procedure, shortened: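 Read-out: real-time electrical impedance (RT-CES) area under curve, loss of signal taken as reduced viability, normalized to DMSO baseline. T-47D cells, charcoal-stripped serum medium, compounds up to 100 uM final, continuous exposure, 80 h.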

[20] = system: Thyroperoxidase (TPO), gene 54314; assay: CCTE_Simmons_AUR_rTPO: CCTE's Amplex UltraRed Assay for Thyroperoxidase (TPO) Inhibition, Simmons Lab (AID 2283662);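 also: potency for loss of signal meaning inhibition of peroxidase activity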
Procedure, shortened: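 Endpoint is decreased Amplex UltraRed fluorescence after a 30-min, 37C reaction of rat thyroid microsomes with 300 uM H2O2. Eight test concentrations (5 nM–87.5 uM final) in 0.5% DMSO, three biological replicates each.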

[21] = molecular target: Luciferin 4-monooxygenase (Photinus pyralis) (UniProt P08659); assay: CCTE_Simmons_QuantiLum_inhib_2: CCTE's Firefly Luciferase Inhibition Assay, Simmons Lab (AID 2283767)
Procedure, shortened: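 Eight-point titrations of each chemical, 5 nM–87.5 uM final in 0.5% DMSO, were run in three biological replicates against recombinant luciferase for 30 min at 37C. Bioluminescence signal loss, read on reagent injection, gave the inhibition endpoint.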

[22] = TOX21_PR_LUC_Followup_Agonist_viability: Viability Assessment in the Tox21 HEK293 Progesterone Receptor (PR) Agonism Luciferase Follow-Up Assay (AID 2283941);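 also: loss of signal means cytotoxicity so actives lower viability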
Procedure, shortened: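 Seeding: HEK293-PR-A-luc, 3,000 cells/well, 5 h at 37C. Treatment: compound in DMSO, 16 h, 37C. Read: CellTiter-Glo ATP luminescence, signal loss taken as lower viability.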

Measured: AC50

Chain of PGR (gene 5241) (P06401 whole entry, looked up): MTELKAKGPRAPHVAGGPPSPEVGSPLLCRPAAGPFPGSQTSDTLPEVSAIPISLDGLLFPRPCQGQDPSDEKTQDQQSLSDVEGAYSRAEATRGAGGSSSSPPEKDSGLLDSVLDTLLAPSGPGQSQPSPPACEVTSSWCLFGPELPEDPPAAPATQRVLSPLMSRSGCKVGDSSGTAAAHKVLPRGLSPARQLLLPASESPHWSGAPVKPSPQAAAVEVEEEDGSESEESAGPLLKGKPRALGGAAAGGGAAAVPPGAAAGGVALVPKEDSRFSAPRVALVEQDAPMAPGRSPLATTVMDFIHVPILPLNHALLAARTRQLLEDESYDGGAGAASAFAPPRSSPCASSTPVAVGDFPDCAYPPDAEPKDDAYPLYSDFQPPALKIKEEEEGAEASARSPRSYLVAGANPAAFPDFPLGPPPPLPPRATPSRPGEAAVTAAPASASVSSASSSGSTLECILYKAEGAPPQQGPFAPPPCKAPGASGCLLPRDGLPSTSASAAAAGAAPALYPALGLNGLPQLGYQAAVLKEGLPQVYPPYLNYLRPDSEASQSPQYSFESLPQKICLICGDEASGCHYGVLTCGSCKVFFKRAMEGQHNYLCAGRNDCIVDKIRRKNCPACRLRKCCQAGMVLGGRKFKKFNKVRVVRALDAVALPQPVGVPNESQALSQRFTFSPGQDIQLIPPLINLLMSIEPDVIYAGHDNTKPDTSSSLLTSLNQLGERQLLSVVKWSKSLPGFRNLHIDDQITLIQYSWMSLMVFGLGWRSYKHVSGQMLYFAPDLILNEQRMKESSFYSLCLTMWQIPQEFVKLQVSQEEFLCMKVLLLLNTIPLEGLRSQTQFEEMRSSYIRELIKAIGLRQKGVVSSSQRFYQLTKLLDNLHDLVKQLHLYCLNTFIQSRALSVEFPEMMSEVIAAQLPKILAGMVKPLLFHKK
Chain of Luciferin 4-monooxygenase (Photinus pyralis) (P08659 whole entry, looked up): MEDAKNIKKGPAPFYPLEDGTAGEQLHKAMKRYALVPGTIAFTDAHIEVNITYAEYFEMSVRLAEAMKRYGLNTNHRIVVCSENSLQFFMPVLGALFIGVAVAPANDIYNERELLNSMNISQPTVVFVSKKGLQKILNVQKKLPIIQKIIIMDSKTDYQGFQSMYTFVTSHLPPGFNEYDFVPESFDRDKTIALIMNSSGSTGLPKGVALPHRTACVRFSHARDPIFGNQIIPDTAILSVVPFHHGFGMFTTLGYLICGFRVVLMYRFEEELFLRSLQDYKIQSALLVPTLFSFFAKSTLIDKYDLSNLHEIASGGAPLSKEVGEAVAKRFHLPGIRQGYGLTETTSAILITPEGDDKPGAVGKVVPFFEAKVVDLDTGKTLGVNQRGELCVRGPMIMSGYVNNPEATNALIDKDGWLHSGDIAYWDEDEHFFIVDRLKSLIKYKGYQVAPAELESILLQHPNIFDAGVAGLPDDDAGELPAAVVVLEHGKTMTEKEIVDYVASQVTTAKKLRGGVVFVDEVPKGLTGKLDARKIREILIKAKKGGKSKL

CS(=O)(=O)OCCOS(C)(=O)=O
inactive: [1] | [2] | [3] | [4] | [5] | [6] | [7] | [8] | [9] | [10] | [11] | [12]

CCCOc1ccc2c(c1)CC[C@@H]1[C@@H]2CC[C@]2(C)C(OC)CC[C@@H]12 (some centres undefined)
inactive: [13] | [15] | [16] | [17] | [18]
active: [14] 12.8 µM

C1CCC2(CCCCO2)OC1
inactive: [19]

O=c1[nH]c2ccccc2s1
active: [20] 31.3 µM
inactive: [21]

CC1=CC(=O)CCC1
inactive: [19]

COC(=O)C1=C(C)NC(C)=C(C(=O)OC(C)C)C1c1cccc2nonc12 (centres undefined)
inactive: [13] | [15] | [16] | [17] | [22]
active: [14] 19.4 µM | [18] 18.1 µM
